Rows were chosen to be rich in hits. Some 5.7% of all compounds tested hit in one or more screens of this group.
GLP-1R agonist: GLP-1 receptor (human) agonism; P43220; HEK293 GLP-1R CRE-luciferase, luminescence, 4-6 h; cells express a hypersensitive GLP-1R form; Potency, µM (series often up to 45.6 µM), without a hit: top-dose activation, hits mostly activators; 380,000 tested, 0.007% active; note: potency is the fitted concentration of half-maximal effect; % of control where 0% means no effect
Target sequence (P43220 whole entry, looked up): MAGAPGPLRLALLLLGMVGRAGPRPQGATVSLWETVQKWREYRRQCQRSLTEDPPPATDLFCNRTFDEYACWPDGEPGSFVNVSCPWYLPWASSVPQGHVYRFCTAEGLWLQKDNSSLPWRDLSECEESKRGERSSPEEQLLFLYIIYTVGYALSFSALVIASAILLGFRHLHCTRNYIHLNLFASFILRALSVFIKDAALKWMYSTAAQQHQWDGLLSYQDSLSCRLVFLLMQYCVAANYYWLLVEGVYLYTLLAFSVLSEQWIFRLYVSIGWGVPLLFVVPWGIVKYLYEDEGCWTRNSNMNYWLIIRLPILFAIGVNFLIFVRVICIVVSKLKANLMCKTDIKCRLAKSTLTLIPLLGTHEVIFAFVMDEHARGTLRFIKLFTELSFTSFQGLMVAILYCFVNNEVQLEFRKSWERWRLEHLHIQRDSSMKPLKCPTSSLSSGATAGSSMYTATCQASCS
ClpP mod: qHTS Assay for Activators of ClpP; purified B. subtilis ClpP, FRET peptide cleavage, 20 min; ATP-dependent Clp protease proteolytic subunit (Bacillus subtilis (strain 168)), P80244; 340,000 tested, 1.9% active; Potency, µM (titrated, usually from 57.5 µM), inactives show at the top dose activity change, negative = active; active = well fitted falling curve with a large enough effect; inconclusive = small, poorly fitted or top-dose-only effect; inactive = no such curve, though single readings can be large or run the other way; note: potency is the fitted concentration of half-maximal effect; the source files actives as falling curves though it sought activators and does not explain the sign; nearly all actives have a fitted effect of over 65% in size
Target sequence (P80244 whole entry, looked up): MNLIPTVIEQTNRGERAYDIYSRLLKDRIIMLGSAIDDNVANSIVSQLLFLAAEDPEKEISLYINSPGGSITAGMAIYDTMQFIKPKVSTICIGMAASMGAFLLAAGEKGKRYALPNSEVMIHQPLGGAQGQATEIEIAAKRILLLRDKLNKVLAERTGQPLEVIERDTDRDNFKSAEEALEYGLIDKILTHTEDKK
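FRET quenching reversal measured ClpP activation: 10 microg/mL B. subtilis ClpP at pH 8 with the FRET-FV decapeptide, read at 430 nm after 320 nm excitation. The 20-min minus 0-min signal was scaled between DMSO/no-enzyme wells and ADEP (5.8 microM final).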
DRD3 agonist: agonists of human D3 dopamine receptor | P35462 | D3R DiscoveRx beta-arrestin cells, luminescence, 90 min | max activation, % | 410,000 tested, 0.58% active | AID 652048; in the data active = max activation above about 30%; note: 0% is about no effect
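Cells at 1500/well, incubated overnight, then treated with pinned compounds (dopamine as control) for 90 min at 37 degrees C. DiscoveRx reagent added for 30 - 60 minutes at room temperature; luminescence read.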
GLP1R inv ag: GLP-1 receptor (human) inverse agonism. P43220. HEK293 GLP-1R CRE-luciferase, luminescence, 24 h; GLP-1R form is constitutively active. Potency, µM (top dose mostly 38.3 µM), for the others: at the highest dose activity change, negative = inhibition, most hits filed as inhibitors. 410,000 tested, 1.6% active. AID 624417; note: potency is the fitted concentration of half-maximal effect; % is set by controls: 0 for no effect and ±100 for the full control effect; nearly all actives have a fitted effect of over 55% in size
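Cells are plated, allowed 12 hours at 37 deg C, then treated with compounds for 24 hr before luciferase detection reagent is added and luminescence is read after 12 min at room temperature. The HEK293 line carries constitutively active GLP-1R with a cAMP-responsive reporter.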
D3 antag: D3 dopamine receptor (human) antagonism; max response, negative = inhibition, %; P35462; 360,000 tested, 2.5% active; D3R cells, DiscoveRx beta-arrestin luminescence, antagonist mode; stronger effect = lower value; in the data active = max response below about -50%; inconclusive = no clear call, values can overlap the other calls; note: % is set by controls: 0 for no effect and ±100 for the full control effect
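Cells plated overnight at 1500 cells/well, then exposed to library compounds with dopamine controls for 90 minutes at 37 degrees C. DiscoveRx reagent added for 30–60 minutes at room temperature; luminescence read, quantitative HTS format.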
HEK293 tox: cytotoxic in the GLP-1 receptor inverse agonist counter-screen | HEK293 cAMP-luciferase reporter cells, luminescence, 24 h | Potency, µM (doses to about 38.3 µM), for inactives: at the top dose activity change, negative = inhibition, usual class: inhibitors | 410,000 tested, 0.13% active;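 note: loss of luciferase light is scored as toxicity; potency is the fitted concentration of half-maximal effect; % is set by controls: 0 for no effect and ±100 for the full control effect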
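Here, cytotoxicity is scored as loss of luminescence. The MLSMR collection was tested on cells seeded in medium containing 10% Nu serum, with a 24 hr compound exposure preceded by 12 hours of culture.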
* = called active by the depositor; ? = inconclusive; . = no result shown; [ ] = another dose, or the depositor's remark. Unless noted, calls come from the whole dose curve; as a rule, active = well fitted curve in the direction sought with a large enough effect; inconclusive = small, poorly fitted or top-dose-only effect, or another doubt; inactive = no such curve, though single readings can be large; an effect the other way counts as inactive or inconclusive.

SMILES	GLP-1R agonist	ClpP mod	DRD3 agonist	GLP1R inv ag	D3 antag	HEK293 tox
O=C1NC[C@H](CCCCN2CCN(CCC3CCCCC3)C(=O)C2=O)N(CCc2ccc(O)cc2)C1=O	11%	4%	7	27%	9	2%
Cc1cc(=O)n2[nH]c(NC(=O)c3cccc(Cl)c3)nc2n1	.	1%	-5	5%	.	1%
CSc1nc(Nc2ccc(C)cc2C)cc(-c2ccccc2)n1	.	?	33*	?	.	-6%
Cc1ccccc1NC(=O)/C(=C\c1cccs1)NC(=O)c1ccccc1	-5%	-4%	-8	-11%	-54*	6%
Cc1cccc(N(CC(=O)NC(C)c2ccccc2)S(=O)(=O)c2ccccc2)c1C (stereo not drawn)	-11%	-4%	-6	?	.	1%
Cc1ccc(NC(=O)Cn2c(=O)n(-c3ccc(C)cc3)c(=O)c3ccc(C(=O)NCc4ccccc4Cl)cc32)cc1	-3%	-8%	-3	15%	.	0%
Cn1cnc([N+](=O)[O-])c1Oc1cccc2ccccc12	-29%	1%	-4	?	-6	?
Cc1ccc(NC(=O)c2cc(S(=O)(=O)N(C)C3CCCCC3)ccc2F)cc1C	.	-2%	5	?	.	-6%
COCCNc1nc2ccccc2n2cnnc12	6%	-9%	8	48%	19	1%
CSc1ncc(Cl)c(C(=O)Nc2nnc(SC/C=C/c3ccccc3)s2)n1	-10%	-6%	-2	-8%	-9	2%
Cc1ccc(S(=O)(=O)CCC(=O)c2ccc(O)cc2O)cc1	-17%	1%	5	-48%	-59*	?
O=S1(=O)N(Cc2ccccc2F)CCCN1Cc1c(F)cccc1Cl	15%	32µM*	6	?	11	6%
Cc1cccc2sc(NS(=O)(=O)c3ccccc3)nc12	-2%	0%	-2	10%	-64*	-10%
CN1C(=O)c2ccccc2Sc2ccc(NC(=O)N3CCN(c4cccc(Cl)c4)CC3)cc21	.	-1%	-13	?	.	-16%
O=C(O)CCCNc1ccc(S(=O)(=O)Nc2ccccc2C(=O)O)cc1C(=O)O	-1%	16µM*	-14	2%	-13	-8%
Cc1cc(NC(=O)CN2CCN(c3ccccn3)CC2)ccc1Br	-2%	-6%	47*	?	-10	-6%
Cc1ncoc1C(=O)Nc1ccccc1C(N)=O	12%	-2%	4	62%	-100*	-24%
COc1ccccc1NC(=O)CSc1nc2c(oc3ccccc32)c(=O)n1C	1%	-1%	31*	-4%	67	-17%
Cc1ccc(-c2cc(C(=O)N(Cc3ccc(C(C)(C)C)cc3)Cc3ccco3)no2)cc1	.	-1%	-11	?	.	1%
CCOC(=O)c1cc(-c2ccccc2)n(CCC(=O)Nc2nc3c(C)cccc3s2)c1C	.	-13%	6	?	.	-15%
S=C(Nc1ccc(Br)cc1)NC1CCCCC1	-5%	1%	4	?	?	?
CCc1ccc(OCC(=O)Nc2ccc(-c3cc4ccccc4oc3=O)c(OC)c2)cc1	-19%	35µM*	10	?	86	-25%
NS(=O)(=O)c1ccc(N=Nc2ccc(O)c3ncccc23)cc1	-4%	1%	3	-39%	?	?
Cc1cc(C)c(S(=O)(=O)Nc2ccc(-c3ccc(N4CCCCC4)nn3)cc2)c(C)c1	.	0%	0	?	.	-31%
Cc1ccc(OCC(=O)NCC(=O)OCc2cc(=O)n3nc(C(C)C)sc3n2)cc1	.	-6%	-10	-3%	.	-5%
SMILES	GLP-1R agonist	ClpP mod	DRD3 agonist	GLP1R inv ag	D3 antag	HEK293 tox
CC(=O)NCC(=O)OCC(=O)c1ccc2ccccc2c1	-6%	28µM*	-2	-12%	13	-4%
Cc1cc(NC(=O)CCc2nc3cccnc3n2-c2ccccc2)ccc1Br	.	2%	-15	-10%	.	-5%
Cc1ccc(-c2nnc(N3CCCCC3)c3ccccc23)cc1S(=O)(=O)N1CCN(C)CC1	25%	1%	-18	2%	-83*	-9%
Cc1cccc2[nH]c3c(N4CCN(C(=O)c5ccco5)CC4)ncnc3c12	-8%	32µM*	4	0%	10	?
CN1CCN(NC(=O)CN2C(=O)/C(=C/c3ccccc3Cl)SC2=S)CC1	-2%	-2%	-4	0%	-64*	-5%
Cc1cc2cc(C#N)c(N3CCN(S(C)(=O)=O)CC3)nc2cc1C	26%	20µM*	2	48%	-19	10%
Cc1ccc(S(=O)(=O)c2cn(Cc3ccccc3)c3cc(N4CCOCC4)c(F)cc3c2=O)cc1	.	28µM*	9	13%	.	-1%
COc1cccc(Nc2c3c(nc4c(-c5ccccc5)c(C)nn24)CCC3)c1	2%	?	-4	5µM*	-12	2%
O=C1NC[C@H](c2ccccc2)OC(=O)[C@@H](Cc2ccc(F)cc2)CC/C=C/C[C@H]1CC(=O)N(CCO)Cc1ccccc1	-1%	0%	-6	-1%	19	.
COc1ccc(Nc2cc(C(=O)NCCCN(C)Cc3ccccc3)c3ccccc3n2)cc1OC	.	-1%	-22	?	.	-43%
COc1cccc2cc(NC(=O)C3CCCCC3)c(=O)oc12	-11%	35µM*	3	0%	4	1%
Cc1c(Cl)cccc1-c1ccc(CNc2ccc3[nH]c(=O)[nH]c3c2)o1	.	9%	10	4%	.	1%
CCC(Cc1ccccc1)NC(=O)c1ccc2nc(N3CCC(C)CC3)sc2c1 (stereo not drawn)	.	-6%	2	-5%	.	-3%
CN(c1ccc(OCC(=O)N2CCN(c3ccc(F)cc3)CC2)cc1)S(=O)(=O)c1cccs1	0%	.	1	11µM*	-20	-3%
COc1ccc(-n2c(=O)/c(=C\c3cccs3)s/c2=C(/C#N)C(=O)N2CCN(C)CC2)cc1	3%	32µM*	3	1%[0.307 µM]	-7	-3%[0.307 µM]
CCOC(=O)N1CCN(S(=O)(=O)c2ccc3[nH]c(=O)oc3c2)CC1	-8%	-1%	34*	-13%	-6	-4%
COc1cc(/C=N/Nc2ccccc2C(F)(F)F)ccc1O	11%	-3%	-2	?	2	4%
CCOc1ccccc1NC(=O)Cn1c(=O)n(CCCC(=O)NCCc2ccc(C)cc2)c(=O)c2ccccc21	1%	-3%	9	-10%	.	-4%

Source: PubChem BioAssay (National Center for Advancing Translational Sciences (NCATS))
